# Active and inactive are the calls of the source. The calls were made as follows: active = hit-call score of the fitted dose curve at least 0.9, where 1 is the maximum; inactive = score below 0.9.
# Columns and labels:
# Conditions in all cases: mRNA level, 48 h; actives raise or lower the signal
# [1] = read-out: Intercellular Adhesion Molecule 1 (ICAM1), ICAM1 (gene 3383); assay: LTEA_HepaRG_ICAM1: Life Technologies and Expression Analysis (LTEA) Assay for Intercellular Adhesion Molecule 1 (ICAM1) using HepaRG (AID 2283507)
# Procedure, shortened: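 Differentiated human HepaRG cells in serum-free induction medium exposed 48 h in duplicate to 8 half-log concentrations (top 100 uM, 0.5% DMSO). ICAM1 mRNA quantified by TaqMan qRT-PCR, normalized to ACTB, GAPDH and POLR2A; bidirectional fitting versus DMSO.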
# [2] = read-out: Insulin-like growth factor-binding protein 1 (IGFBP1), IGFBP1 (gene 3484); assay: LTEA_HepaRG_IGFBP1: Life Technologies and Expression Analysis (LTEA) Assay for Insulin-like growth factor-binding protein 1 (IGFBP1) using HepaRG (AID 2283508)
# Procedure, shortened: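 HepaRG cells, plated 48 h then switched to serum-free induction medium, exposed in duplicate for 48 h to 8-point half-log series from 100 uM in 0.5% DMSO. mRNA measured by qRT-PCR, normalized to ACTB/GAPDH/POLR2A; bidirectional fit versus DMSO.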
# [3] = read-out: Interleukin 6 (IL6), IL6 (gene 3569); assay: LTEA_HepaRG_IL6: Life Technologies and Expression Analysis (LTEA) Assay for Interleukin 6 (IL6) using HepaRG (AID 2283509)
# Procedure, shortened: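 Transcript levels, normalized to three housekeeping genes, were quantified by qRT-PCR after 48 h chemical treatment of HepaRG cells. Eight-point half-log series from 100 uM in 0.5% DMSO, duplicates. Fitted both directions against DMSO baseline.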
# [4] = read-out: Interleukin 6 Receptor (IL6R), IL6R (gene 3570); assay: LTEA_HepaRG_IL6R: Life Technologies and Expression Analysis (LTEA) Assay for Interleukin 6 Receptor (IL6R) using HepaRG (AID 2283510)
# Procedure, shortened: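 HepaRG, 48 h exposure, 8-pt half-log series, top 100 uM, 0.5% DMSO vehicle, duplicates. Read-out: TaqMan qRT-PCR of IL6R transcript, housekeeping-gene normalized. Gain or loss fitted relative to DMSO baseline.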
# [5] = read-out: Potassium channel subfamily K member 1 (KCNK1), KCNK1 (gene 3775); assay: LTEA_HepaRG_KCNK1: Life Technologies and Expression Analysis (LTEA) Assay for Potassium channel subfamily K member 1 (KCNK1) using HepaRG (AID 2283511)
# Procedure, shortened: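 KCNK1 transcript measured by TaqMan qRT-PCR against three housekeeping genes, after HepaRG cells were treated 48 h with eight half-log concentrations (top 100 uM, 0.5% DMSO). Curves fitted bidirectionally relative to vehicle.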
# [6] = read-out: Keratin 19 (KRT19), KRT19 (gene 3880); assay: LTEA_HepaRG_KRT19: Life Technologies and Expression Analysis (LTEA) Assay for Keratin 19 (KRT19) using HepaRG (AID 2283512)
# Procedure, shortened: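 Differentiated HepaRG cells in serum-free induction medium, exposed 48 h in duplicate to 8 half-log concentrations up to 100 uM in 0.5% DMSO. KRT19 mRNA by qRT-PCR, normalized to ACTB, GAPDH, POLR2A; bidirectional fit vs DMSO.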
# [7] = read-out: JUN Transcription Factor, JUN (gene 3725); assay: LTEA_HepaRG_JUN: Life Technologies and Expression Analysis (LTEA) Assay for JUN Transcription Factor using HepaRG (AID 2283513)
# Procedure, shortened: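 HepaRG, 48 h exposure, 8-pt half-log series top 100 uM, 0.5% DMSO, duplicate. JUN mRNA by qRT-PCR (Fluidigm), housekeeping-normalized (ACTB/GAPDH/POLR2A); bidirectional curve fit vs DMSO baseline.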
# [8] = read-out: Lipase C (LIPC), LIPC (gene 3990); assay: LTEA_HepaRG_LIPC: Life Technologies and Expression Analysis (LTEA) Assay for Lipase C (LIPC) using HepaRG (AID 2283514)
# Procedure, shortened: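 LIPC expression was quantified by qRT-PCR against three housekeeping genes (ACTB, GAPDH, POLR2A). Differentiated human HepaRG cells received eight half-log doses (top 100 uM, 0.5% DMSO) in duplicate for 48 h; fitting bidirectional relative to DMSO.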
# [9] = read-out: Lipoprotein lipase (LPL), LPL (gene 4023); assay: LTEA_HepaRG_LPL: Life Technologies and Expression Analysis (LTEA) Assay for Lipoprotein lipase (LPL) using HepaRG (AID 2283515)
# Procedure, shortened: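 LPL transcript levels quantified by TaqMan qRT-PCR against three housekeeping genes after 48 h chemical treatment of HepaRG cells. Eight-point half-log series from 100 uM in 0.5% DMSO, tested in duplicate; bidirectional fitting versus vehicle.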
# [10] = read-out: MicroRNA 122 (MIR122), gene 406906; assay: LTEA_HepaRG_MIR122: Life Technologies and Expression Analysis (LTEA) Assay for MicroRNA 122 (MIR122) using HepaRG (AID 2283516); also: the transcript read is the microRNA miR-122
# Procedure, shortened: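 qRT-PCR read-out (TaqMan, Fluidigm array), normalized to three housekeeping genes; HepaRG cells dosed 48 h at 8 concentrations up to 100 uM in 0.5% DMSO, duplicate; gain or loss fitted against DMSO baseline.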
# [11] = read-out: matrix metalloproteinase-10 (MMP10), MMP10 (gene 4319); assay: LTEA_HepaRG_MMP10: Life Technologies and Expression Analysis (LTEA) Assay for matrix metalloproteinase-10 (MMP10) using HepaRG (AID 2283517)
# Procedure, shortened: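 Expression measured by TaqMan qRT-PCR with ACTB/GAPDH/POLR2A normalisation after 48 h chemical exposure of HepaRG cells. Eight half-log concentrations, top 100 uM, 0.5% DMSO vehicle, duplicates; gain or loss fitted against vehicle.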
# [12] = read-out: MYC, MYC (gene 4609); assay: LTEA_HepaRG_MYC: Life Technologies and Expression Analysis (LTEA) Assay for MYC using HepaRG (AID 2283518)
# Procedure, shortened: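 Differentiated HepaRG cells exposed 48 h in serum-free induction medium to 8 concentrations (top 100 uM, half-log steps; 0.5% DMSO), duplicate. MYC mRNA measured by Fluidigm qRT-PCR, normalized to ACTB, GAPDH, POLR2A; bidirectional fit versus DMSO.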
# [13] = read-out: Paternally Expressed 10 (PEG10), PEG10 (gene 23089); assay: LTEA_HepaRG_PEG10: Life Technologies and Expression Analysis (LTEA) Assay for Paternally Expressed 10 (PEG10) using HepaRG (AID 2283520);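 as to AC50: PEG10 transcript by qRT-PCR normalised to ACTB GAPDH and POLR2A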
# Procedure, shortened: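 qRT-PCR read-out: PEG10 mRNA normalised to three housekeeping genes, fitted bidirectionally against 0.5% DMSO vehicle. HepaRG cells received test chemicals for 48 h in serum-free induction medium, 8 points, top 100 uM, half-log steps.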
# [14] = read-out: Nuclear factor NF-kappa-B p105 subunit (Homo sapiens) (UniProt P19838); assay: LTEA_HepaRG_NFKB1: Life Technologies and Expression Analysis (LTEA) Assay for Nuclear Factor Kappa B Subunit 1 (NFKB1) using HepaRG (AID 2283521);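 also: TaqMan qRT-PCR transcript normalised to ACTB GAPDH and POLR2A housekeeping genes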
# Procedure, shortened: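 Human HepaRG cells receive eight half-log concentrations, highest 100 uM, for 48 h. NFKB1 expression is then quantified by qRT-PCR and analysed for up- or down-regulation relative to 0.5% DMSO vehicle.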
# [15] = read-out: Protein phosphatase 2A (PPP2R4), PTPA (gene 5524); assay: LTEA_HepaRG_PPP2R4: Life Technologies and Expression Analysis (LTEA) Assay for Protein phosphatase 2A (PPP2R4) using HepaRG (AID 2283522)
# Procedure, shortened: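 HepaRG, 48 h exposure, 8-pt half-log series from 100 uM, 0.5% DMSO vehicle, duplicates. Readout: PPP2R4 mRNA, Fluidigm qRT-PCR, housekeeping-normalized. Bidirectional curve fit vs DMSO baseline.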
# [16] = read-out: Phosphatase and tensin (PTEN), PTEN (gene 5728); assay: LTEA_HepaRG_PTEN: Life Technologies and Expression Analysis (LTEA) Assay for Phosphatase and tensin (PTEN) using HepaRG (AID 2283523)
# Procedure, shortened: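 Read-out: TaqMan qRT-PCR of PTEN transcript, normalized to three housekeeping genes, fitted in both directions against 0.5% DMSO. Differentiated human HepaRG cultures received chemicals for 48 h, eight-point half-log series topping at 100 uM.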
# [17] = read-out: solute carrier (SLC22A1), SLC22A1 (gene 6580); assay: LTEA_HepaRG_SLC22A1: Life Technologies and Expression Analysis (LTEA) Assay for solute carrier (SLC22A1) using HepaRG (AID 2283524)
# Procedure, shortened: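 Transcript level of SLC22A1 quantified by qRT-PCR (normalized to three housekeeping genes) after 48 h chemical exposure of HepaRG cells, eight concentrations up to 100 µM, half-log steps, 0.5% DMSO vehicle. Gain or loss relative to DMSO fitted bidirectionally.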
# [18] = read-out: Pyruvate Dehydrogenase Kinase 4 (PDK4), PDK4 (gene 5166); assay: LTEA_HepaRG_PDK4: Life Technologies and Expression Analysis (LTEA) Assay for Pyruvate Dehydrogenase Kinase 4 (PDK4) using HepaRG (AID 2283525)
# Procedure, shortened: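 Readout is qRT-PCR of PDK4 transcript, normalized to three housekeeping genes, with bidirectional fitting against 0.5% DMSO vehicle. Differentiated HepaRG cells were treated 48 h in serum-free induction medium, duplicate wells, eight-point half-log series topping at 100 uM.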
# [19] = read-out: matrix metalloproteinase-3 (MMP3), MMP3 (gene 4314); assay: LTEA_HepaRG_MMP3: Life Technologies and Expression Analysis (LTEA) Assay for matrix metalloproteinase-3 (MMP3) using HepaRG (AID 2283519)
# Procedure, shortened: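 Fluidigm-based TaqMan qRT-PCR, normalized to ACTB, GAPDH and POLR2A and fitted bidirectionally versus 0.5% DMSO, measured transcript levels. Treatment: duplicate 48 h exposures of HepaRG cells, ~100,000/well, to eight half-log concentrations topping at 100 uM.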
# [20] = read-out: NAD(P)H dehydrogenase [quinone] 1 (NQO1), NQO1 (gene 1728); assay: LTEA_HepaRG_NQO1: Life Technologies and Expression Analysis (LTEA) Assay for NAD(P)H dehydrogenase [quinone] 1 (NQO1) using HepaRG (AID 2283526)
# Procedure, shortened: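 qRT-PCR read-out (Fluidigm TaqMan), normalized to three housekeeping genes, after 48 h chemical exposure of HepaRG cells. Concentrations: eight points, top 100 uM, half-log steps, 0.5% DMSO vehicle. Gain or loss of signal fitted relative to DMSO.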
# Chain of Nuclear factor NF-kappa-B p105 subunit (Homo sapiens) (P19838 whole entry, looked up): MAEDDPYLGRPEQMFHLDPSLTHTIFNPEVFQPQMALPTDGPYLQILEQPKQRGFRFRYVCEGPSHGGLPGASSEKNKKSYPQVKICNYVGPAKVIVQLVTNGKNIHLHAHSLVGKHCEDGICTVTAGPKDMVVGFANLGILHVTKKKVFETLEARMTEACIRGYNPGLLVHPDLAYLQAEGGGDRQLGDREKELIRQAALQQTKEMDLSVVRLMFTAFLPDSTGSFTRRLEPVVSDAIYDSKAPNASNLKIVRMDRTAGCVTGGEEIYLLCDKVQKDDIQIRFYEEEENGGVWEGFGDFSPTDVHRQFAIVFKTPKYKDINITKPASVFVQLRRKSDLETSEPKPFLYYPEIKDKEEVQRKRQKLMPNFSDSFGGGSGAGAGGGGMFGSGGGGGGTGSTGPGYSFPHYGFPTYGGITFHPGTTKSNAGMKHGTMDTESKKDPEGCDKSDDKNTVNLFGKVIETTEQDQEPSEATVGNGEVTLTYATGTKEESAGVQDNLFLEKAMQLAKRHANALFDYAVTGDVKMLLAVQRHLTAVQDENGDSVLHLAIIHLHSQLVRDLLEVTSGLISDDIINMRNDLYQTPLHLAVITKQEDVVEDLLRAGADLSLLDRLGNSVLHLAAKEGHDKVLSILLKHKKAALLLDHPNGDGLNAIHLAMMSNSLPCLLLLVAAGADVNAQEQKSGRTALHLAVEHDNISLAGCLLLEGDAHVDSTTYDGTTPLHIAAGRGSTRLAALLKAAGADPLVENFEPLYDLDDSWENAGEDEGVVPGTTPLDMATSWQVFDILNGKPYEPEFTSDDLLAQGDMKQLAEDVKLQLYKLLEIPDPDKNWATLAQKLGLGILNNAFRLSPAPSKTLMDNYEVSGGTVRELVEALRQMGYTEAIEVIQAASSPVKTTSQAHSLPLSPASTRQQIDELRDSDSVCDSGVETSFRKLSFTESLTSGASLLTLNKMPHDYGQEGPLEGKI
smiles,measurement,setting,value
C=C(C)[C@H]1Cc2c(ccc3c2O[C@@H]2COc4cc(OC)c(OC)cc4[C@@H]2C3=O)O1,AC50,[1],2.14 µM (active)
same,AC50,[2],2.9 µM (active)
same,AC50,[3],1.44 µM (active)
same,outcome,[4],inactive
same,AC50,[5],16.6 µM (active)
same,AC50,[6],0.654 µM (active)
same,AC50,[7],17.8 µM (active)
same,AC50,[8],12.7 µM (active)
same,AC50,[9],2.16 µM (active)
same,AC50,[10],1.32 µM (active)
same,AC50,[11],17.7 µM (active)
same,AC50,[12],6.64 µM (active)
same,AC50,[13],0.173 µM (active)
same,outcome,[14],inactive
same,AC50,[15],50 µM (active)
same,outcome,[16],inactive
same,AC50,[17],1.95 µM (active)
same,AC50,[18],13.2 µM (active)
CC(C)N(C(=O)SCC(Cl)=C(Cl)Cl)C(C)C,outcome,[1],inactive
same,outcome,[2],inactive
same,outcome,[3],inactive
same,outcome,[4],inactive
same,outcome,[5],inactive
same,outcome,[6],inactive
same,outcome,[7],inactive
same,outcome,[8],inactive
same,outcome,[9],inactive
same,outcome,[10],inactive
same,outcome,[11],inactive
same,outcome,[12],inactive
same,outcome,[13],inactive
same,outcome,[15],inactive
same,outcome,[16],inactive
same,outcome,[17],inactive
same,outcome,[18],inactive
C[Si](Cn1cncn1)(c1ccc(F)cc1)c1ccc(F)cc1,AC50,[1],81.1 µM (active)
same,AC50,[2],67.7 µM (active)
same,AC50,[3],92.6 µM (active)
same,outcome,[4],inactive
same,AC50,[5],50 µM (active)
same,outcome,[6],inactive
same,outcome,[7],inactive
same,AC50,[8],26.7 µM (active)
same,AC50,[9],50 µM (active)
same,AC50,[10],61.4 µM (active)
same,AC50,[12],68.1 µM (active)
same,AC50,[19],11.6 µM (active)
same,outcome,[13],inactive
same,outcome,[15],inactive
same,outcome,[16],inactive
same,AC50,[17],63.1 µM (active)
same,outcome,[18],inactive
CCC(CC)Nc1c([N+](=O)[O-])cc(C)c(C)c1[N+](=O)[O-],outcome,[1],inactive
same,outcome,[2],inactive
same,outcome,[3],inactive
same,outcome,[4],inactive
same,outcome,[5],inactive
same,AC50,[6],50 µM (active)
same,outcome,[7],inactive
same,outcome,[8],inactive
same,outcome,[9],inactive
same,outcome,[10],inactive
same,outcome,[11],inactive
same,outcome,[12],inactive
same,AC50,[13],50 µM (active)
same,outcome,[14],inactive
same,outcome,[15],inactive
same,outcome,[16],inactive
same,outcome,[17],inactive
same,outcome,[18],inactive
same,outcome,[20],inactive
CCNc1nc(Cl)nc(NC(C)(C)C#N)n1,outcome,[1],inactive
same,outcome,[2],inactive
same,outcome,[3],inactive
same,outcome,[4],inactive
same,outcome,[5],inactive
same,outcome,[7],inactive
same,outcome,[8],inactive
same,outcome,[9],inactive
same,outcome,[10],inactive
same,outcome,[11],inactive
same,outcome,[12],inactive
same,AC50,[13],26.5 µM (active)
same,outcome,[15],inactive
same,outcome,[16],inactive
same,outcome,[17],inactive
same,outcome,[18],inactive
C#CC(C)(C)NC(=O)c1cc(Cl)cc(Cl)c1,outcome,[1],inactive
same,outcome,[2],inactive
same,outcome,[3],inactive
same,outcome,[5],inactive
same,AC50,[6],11.8 µM (active)
same,outcome,[7],inactive
same,outcome,[8],inactive
same,outcome,[9],inactive
same,outcome,[10],inactive
same,outcome,[12],inactive
same,AC50,[13],50 µM (active)
same,outcome,[14],inactive
same,outcome,[15],inactive
same,outcome,[16],inactive
same,outcome,[17],inactive
same,outcome,[18],inactive
